# TR SRC2 fluor cs: Total Fluorescence Counterscreen for Inhibitors of the Interaction of Thyroid Hormone Receptor and Steroid Receptor Coregulator 2; Potency, µM (top dose mostly 106 µM), inactives show at the top dose fluorescence change, negative = quenching; AID 1479, 2009; 280,000 compounds, 0.29% hits; TRb/SRC2 Texas Red total fluorescence interference; active means well fitted curve in either direction with a large enough effect; inconclusive means small, poorly fitted or top-dose-only effect; further: on the % scale 0 is the no-effect control and ±100 the full control effect
#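 Human TRβ ligand-binding domain (0.6 uM) and Texas Red SRC2 peptide (20 nM) in Tris buffer with 1 uM T3 and 5% DMSO were incubated with pinned compound for 5 hr at ambient temperature. Total fluorescence was computed as S + 2P (555/632 nm).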
# RGS12 GoLoco inh: qHTS Assay for Inhibitors of RGS12 GoLoco Motif Activity (Red Fluorophore); Gai1:RGS12 GoLoco peptide FP, rhodamine, 10 min; Potency, µM (top dose mostly 61.6 µM), for the others: at the highest dose activity, negative = inhibition, actives largely listed as inhibitors; 230,000 compounds, 0.44% hits; active means well fitted inhibition curve with a large enough effect, not every such curve was filed as active; inactive means no such curve, though single readings can be large or run the other way; further: on the % scale 0 is the no-effect control and ±100 the full control effect; nearly all actives have a fitted effect of over 30% in size
# ERG Ets-DNA blk: qHTS for Small Molecule Inhibitors of the ERG Ets/DNA interaction | Potency, µM (top dose mostly 76.9 µM), for inactives: at the top dose FP activity, negative = inhibition, hits mostly inhibitors | Transcriptional regulator ERG (Homo sapiens), P11308 | 370,000 compounds, 0.028% hits | fluorescence polarization, His-ERG Ets domain / labelled DNA; active means well fitted inhibition curve with a large enough effect in the polarisation, with a control signal flat; inconclusive means small, poorly fitted or top-dose-only effect, or effect the other way, or a change in a side signal; inactive means no such curve, though single readings can be large or run the other way; the % refers to the polarisation;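 further: polarization taken with two DNA probes labelled with fluorescein and Texas red; % of control where 0% means no effect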
#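 His-tagged ERG Ets domain (1 uM in the protein solution; 300mM KCl, 50mM Tris-HCl, 1mM EDTA, 1mM DTT, pH 7.5) received compound, then a probe mix of 5 nM fluorescein-DNA and 100nM Texas-615-DNA. Fluorescence polarization was read for both dyes.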
# TRb-SRC2 inh: qHTS for Inhibitors of the Interaction of Thyroid Hormone Receptor and Steroid Receptor Coregulator 2 | TRbeta-SRC2 peptide binding, fluorescence polarization; receptor liganded with 1 µM T3 | 280,000 compounds, 0.065% hits | Thyroid hormone receptor beta (Homo sapiens), P10828 | AID 1469, 2008 | Potency, µM (top dose mostly 106 µM), without a hit: at the top dose activity change, negative = inhibition, actives largely listed as inhibitors; active means well fitted inhibition curve with a large enough effect; inconclusive means small, poorly fitted or top-dose-only effect, or effect the other way;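 further: plate controls were bound peptide for no effect and peptide without receptor for full effect; nearly all actives have a fitted effect of over 50% in size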
# Target sequence (P10828 whole entry, looked up): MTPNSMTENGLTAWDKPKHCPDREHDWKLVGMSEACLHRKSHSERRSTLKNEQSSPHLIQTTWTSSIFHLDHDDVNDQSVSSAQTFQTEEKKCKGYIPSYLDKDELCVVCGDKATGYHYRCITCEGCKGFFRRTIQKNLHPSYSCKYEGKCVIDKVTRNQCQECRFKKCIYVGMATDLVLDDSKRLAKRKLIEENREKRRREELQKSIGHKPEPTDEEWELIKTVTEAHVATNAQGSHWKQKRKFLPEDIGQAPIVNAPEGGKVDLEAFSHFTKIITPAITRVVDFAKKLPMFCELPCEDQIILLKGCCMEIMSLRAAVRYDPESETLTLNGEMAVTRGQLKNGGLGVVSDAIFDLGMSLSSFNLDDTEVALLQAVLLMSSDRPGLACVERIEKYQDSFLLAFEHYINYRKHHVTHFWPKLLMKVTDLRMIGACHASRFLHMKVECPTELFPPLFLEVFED
#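 Polarization signal, normalized between peptide-alone and full complex controls, measured compound effects on T3-liganded human TRb LBD (0.6 uM) binding 20 nM Texas Red SRC2 peptide after 5 hr.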
# Starred values were filed as active, the others as inactive; ? = inconclusive; . = not tested or not shown; ! = a repeat was not active; [ ] = remark or other dose. The full list was thinned out, with hits kept by preference. Potency means the concentration at half of the fitted maximal effect.
SMILES,TR SRC2 fluor cs,RGS12 GoLoco inh,ERG Ets-DNA blk,TRb-SRC2 inh
Oc1ccc(C(c2ccc(O)cc2)C(Cl)(Cl)Cl)cc1,-1%[201 µM],.,.,2%[201 µM]
Cc1cc(O)c(-c2ccnc3cc(-c4ccccc4)nn23)cc1Cl,11µM*[quencher],.,0%,-6%
O=C(O)c1cccc(C[C@H](Br)C(=O)O)c1,.,2%[14.2 µM],.,.
C(=N\Nc1nc(Nc2ccccc2)nc(N2CCOCC2)n1)/c1c[nH]c2ccccc12,-10%,7%,?,-7%
Cc1ccc(NC(=O)CCS(=O)(=O)c2ccc(Br)s2)cc1,.,.,9%,.
CCOC(=O)CN1C(=O)N[C@@H](c2cccc(C(F)(F)F)c2)[C@H](C(=O)OC)[C@H]1C,-3%[11.2 µM],6%[14.2 µM],.,4%[11.2 µM]
COc1ccc(-c2noc(CCC(=O)Nc3ccccc3Cl)n2)cc1OC,0.004µM*[quencher],.,7%,-28%[53 µM]
COC(=O)C1=C(C(=O)OC)[C@@H]2N(C)c3ccc(OC)cc3[C@@]23C[C@@H](C(=O)OC)N(S(=O)(=O)c2c(C)noc2C)C3=N1,-3%[11.2 µM],3%[14.2 µM],.,5%[11.2 µM]
COC(=O)C1=C(C(=O)OC)[C@@H]2N(Cc3ccccc3)c3ccccc3[C@@]23C[C@@H](C(=O)OC)N(S(=O)(=O)c2ccc4c(c2)OCCN4C)C3=N1,-3%[11.2 µM],3%[14.2 µM],.,7%[11.2 µM]
CCCCCCCCC/C=C/CC1CC(=O)OC1=O (centres undefined),-1%,-10%,.,6%
CC(=O)Nc1ccc2c(c1)C(C)(C)C(C)N2C (centres undefined),40µM*[fluorescent],177%,33%,?
c1ccc2n[nH]nc2c1,-1%,16µM*,-4%,-3%
CC(=Nc1ccccc1N)c1c(C)cc(=O)n(O)c1O,3%,.,.,12%
CCC(=O)NC1=C(NC(C)c2ccccc2)C(=O)c2ccccc2C1=O (centres undefined),1%,15%,-3%,-9%
COc1cccc(NC(=O)CC(C)S(=O)(=O)c2ccc3c(c2)NC(=O)CO3)c1 (centres undefined),20µM*[quencher],.,1%,-11%
O=C(Cn1sc2ccccc2c1=O)NC12CC3CC(CC(C3)C1)C2,1%,28µM*,-2%,-2%
Nc1c(C(=O)NCC2CCCO2)sc2nc3c(c(-c4ccco4)c12)CC/C3=C\c1ccco1 (centres undefined),11µM*[quencher],76%,-8%,9%
CCCNC(=O)Cn1c(=O)n(C)c2ccccc21,45µM*[fluorescent],0%,-4%,32µM*
CCC(=O)NC1=C(Cl)C(=O)C(NC(=O)CC)=C(Cl)C1=O,0%,1.3µM*,-23%,8%
CC1(C)C(=O)N(Br)C(=O)N1Cl,-2%[201 µM],.,.,1%[201 µM]
Cc1ccccc1NS(=O)(=O)c1ccc(OCCNS(C)(=O)=O)cc1,-1%[53 µM],5%,7.1µM*,-4%[53 µM]
CCOC(=O)c1c(-c2ccccc2)oc2ccc(NS(=O)(=O)c3ccc(C)cc3)cc12,40µM*[quencher],.,6%,-12%
COc1ccc(OCC(=O)NCC(c2ccc(OC)cc2)N2CCOCC2)cc1 (centres undefined),89µM*[quencher],.,10%,-25%
Cc1[nH]c2ccccc2c1C(=O)CN1C(=O)C(=O)N(C2CCCC2)C1=O,1%,9%,9%,-6%
C=CCCCCCCCCCCCC,-4%[201 µM],.,.,3%[201 µM]
SMILES,TR SRC2 fluor cs,RGS12 GoLoco inh,ERG Ets-DNA blk,TRb-SRC2 inh
Cc1cc(NC(=O)CSc2cc(Cl)ccc2Cl)n(-c2ccccc2)n1,32µM*[quencher],-24%,-1%,-23%[53 µM]
Cc1ccc(Cl)cc1N1CCN(C(=O)c2ccc(CS(=O)(=O)c3ccc(Br)cc3)o2)CC1,1000µM*[quencher],.,9%,-7%
O=C1c2ccccc2C(=O)c2c(Nc3ccc(CCO)cc3)ccc(O)c21,-7%,6%,10%,5%
O=C1CCCCCCCCCCC1,0%[201 µM],.,.,-4%[201 µM]
C[N+]1(CC(O)COCC2COc3ccccc3O2)CCOCC1 (centres undefined),4%,2µM*,15%,-8%
CC(C)(C)c1ccc(-c2cn(-c3ccc(Br)cc3)c3[n+]2CCCS3)cc1,-5%,35µM*,6%,-2%
CCC(/C=C1\Sc2ccc(OC)cc2N1CCO)=C\c1sc2ccc(OC)cc2[n+]1CCO,50µM*[fluorescent],-190%,?,?
CCCCCCc1ccc(C(=O)CCN(C)C)cc1,1%,.,.,16µM*
COc1ccc(C2c3sc(=O)[nH]c3SCC2C(N)=O)cc1 (centres undefined),-7%,9%,21%,1%
CCCCCCCCCCCCCCC(=O)OC,-2%[201 µM],.,.,1%[201 µM]
c1ccc(-c2cn(-c3ccccc3)c3[n+]2CCS3)cc1,-1%,-13%,1%,-1%
CC(=O)Nc1ccc(-c2csc(NC(=O)C3CC(=O)N(c4ccc5c(c4)OCCO5)C3)n2)cc1 (centres undefined),-3%,9%,22µM*,-1%
Cc1n[nH]c(C)c1N1C(=O)c2cccc3c(N4CCCCCC4)ccc(c23)C1=O,3%,20µM*,?,-9%
C[C@@]12CC[C@@H]3[C@@H](CC[C@H]4C[C@@H](O)CC[C@]43C)[C@H]1CC[C@@H]2c1cc(C(F)(F)F)n[nH]1,.,5%[14.2 µM],.,.
Nc1nc(-c2c[nH]c3ccccc23)cs1,35µM*[fluorescent],97%,-12%,17%
C=CCCCCCCCCCC,-2%[201 µM],.,.,4%[201 µM]
CCNCc1ccccc1OCc1ccccc1,1%,5%,3%,-10%
O=c1[nH]c2ccc(NCc3ccc(-c4ccc(Cl)cc4)o3)cc2[nH]1,100µM*[quencher],.,2%,?
CCCCOCCOCCO,-2%[201 µM],.,.,-8%[201 µM]
CCN1CC2=C(OC(N)=C(C#N)C2c2cccs2)/C(=C/c2cccs2)C1 (centres undefined),-2%,57%,11%,-17%
CCCCCCCCCCCCCCCCCC(N)=O,-1%[201 µM],.,.,-1%[201 µM]
CCCCN=Cc1c(C)[nH]n(-c2ccccc2)c1=S,-1%,-19%,-1%,-12%
O=C(O)c1ccc(N2C(=O)/C(=C/c3ccc(-c4ccc([N+](=O)[O-])cc4)o3)C=C2c2ccccc2)cc1,35µM*[fluorescent],41%,53%,13%
COc1cccc(-c2nnc3n2N=C(c2c(OC)cccc2OC)CS3)c1,-1%,.,.,-2%
CCCCN(C)C(=O)CS(=O)(=O)Cc1nc(-c2cccc(OC)c2)oc1C,2%,-2%,20µM*,1%
SMILES,TR SRC2 fluor cs,RGS12 GoLoco inh,ERG Ets-DNA blk,TRb-SRC2 inh
CCN(CC)Cc1cc(O)c(CN(CC)CC)cc1O,?,7.9µM*,-9%,-10%
CCOC(=O)c1c(S(=O)(=O)NCC(=O)N2CCN(c3ccc(F)cc3)CC2)c(C)n(C)c1C,.,.,6%,.
CCS(=O)(=O)c1ncc(Cl)c(C(=O)Nc2ccc(S(=O)(=O)N(C)c3ccccc3)cc2)n1,-13%,.,1%,2%
CCCCc1c(C)[nH]c(=S)[nH]c1=O,3%,-5%,7%,-1%
CN(C)CCN(Cc1ccc(Cl)cc1)c1ccccn1,2%,-5%,18%,3%
CCC[N+](C)(C)C(C)C(OC(C)=O)c1ccccc1 (centres undefined),-1%,7.9µM*,4%,-4%
Cc1csc(NC(=O)c2cc(-c3ccco3)nc3ccccc23)n1,7.1µM*[quencher],35%,14%,-21%[53 µM]
CC(CCO)Nc1nc2c(c(=O)n(C)c(=O)n2C)n1Cc1ccc(Br)cc1 (centres undefined),0.0071µM*[quencher],.,-8%,-21%
Cc1ccc2ccc(C)[n+](CCCS(=O)(=O)[O-])c2c1,-1%,7.9µM*,0%,5%

# Source: PubChem BioAssay
